Test results reported in PubChem BioAssay (NCI).
“And” between values parts separate entries of the source, which are not always exact repeats. Identical values can stand only once. The panel holds about 79,000 compounds, 15% with a hit somewhere; the sample as a whole holds those more often. The source made the active and inactive calls. Cut-off read from the data, not from the text of the source: active = growth inhibition above about 70%; inactive = the rest.

How the values were obtained:
[1] = NCI Yeast Anticancer Drug Screen. Data for the rad52 strain (AID 147);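 note: 0% = growth of vehicle-treated control cultures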; conditions: S. cerevisiae rad52 mutant growth inhibition, active compounds read high
Outline: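 The repair-mutant yeast strain was incubated with compounds, then growth was read and inhibition derived relative to vehicle.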

[2] = NCI Yeast Anticancer Drug Screen. Data for the wt1 strain (AID 149);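 note: 0% = growth of vehicle-treated wt1 cultures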; conditions: S. cerevisiae wt1 strain (SPY 50644) growth inhibition, active compounds read high
Outline: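 Measured: growth of wt1 yeast under compound versus vehicle treatment, reported as inhibition.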

[3] = NCI Yeast Anticancer Drug Screen. Data for the rad50EPP+ strain (AID 151);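 note: 0% = growth of vehicle-treated control cultures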; conditions: S. cerevisiae rad50 mutant strain, active compounds read high
Outline: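 Vehicle-normalised growth inhibition; rad50EPP+ yeast strain, altered in DNA damage repair, compound-treated.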

[4] = NCI Yeast Anticancer Drug Screen. Data for the rad50 strain (AID 155);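 note: 0% = growth of vehicle-only cultures of the same strain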; conditions: S. cerevisiae rad50 strain growth inhibition, active compounds read high
Outline: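 Growth of the mutant yeast was measured after compound exposure and referenced to vehicle-treated cultures.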

[5] = NCI Yeast Anticancer Drug Screen. Data for the mec2-1 strain (AID 157); conditions: S. cerevisiae mec2-1 strain, active compounds read high
Outline: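 Mutant yeast (mec2-1) grown with compound; growth inhibition relative to vehicle control reported.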

[6] = NCI Yeast Anticancer Drug Screen. Data for the rad14 strain (AID 159);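 note: 0% = growth of vehicle-treated control cultures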; conditions: S. cerevisiae rad14 strain growth inhibition, active compounds read high
Outline: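 Here, inhibition of yeast growth was measured after compound exposure, using a strain with a genetic defect in DNA damage repair and vehicle-treated cultures as the reference.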

[7] = NCI Yeast Anticancer Drug Screen. Data for the sgs1 mgt1 strain (AID 161);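 note: 0% = growth of cultures given vehicle only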; conditions: S. cerevisiae sgs1 mgt1 strain, active compounds read high
Outline: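 This yeast growth screen uses a strain with defined DNA-repair lesions; compound-treated growth is compared with vehicle-treated growth.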

[8] = NCI Yeast Anticancer Drug Screen. Data for the CLN2oe strain (AID 163);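 note: 0% = growth of vehicle-only control cultures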; conditions: S. cerevisiae CLN2oe strain, active compounds read high
Outline: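 Compounds are applied to yeast harbouring a defined cell-cycle control change; reduced growth compared with vehicle-treated controls gives the value.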

[9] = NCI Yeast Anticancer Drug Screen. Data for the bub3 strain (AID 167); conditions: S. cerevisiae bub3 mutant strain, active compounds read high
Outline: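 Whole-cell yeast assay. The mutant strain was incubated with compounds, and growth inhibition was determined by comparison with vehicle-treated cells.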

[10] = NCI Yeast Anticancer Drug Screen. Data for the wt2 strain (AID 169);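 note: 0% = growth of vehicle-treated yeast cultures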; conditions: S. cerevisiae wt2 strain growth inhibition, active compounds read high
Outline: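 Against vehicle-treated controls, the growth of yeast exposed to each compound was compared, and the inhibition was recorded.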

[11] = NCI Yeast Anticancer Drug Screen. Data for the mlh1 strain (AID 171);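 note: 0% = growth of vehicle-treated control cultures of the same strain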; conditions: S. cerevisiae mlh1 strain growth inhibition, active compounds read high
Outline: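 Measured: yeast growth. Reference: vehicle-treated controls. Organism: strain with a defined alteration affecting DNA damage repair or cell cycle control, treated with compound.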

[12] = NCI Yeast Anticancer Drug Screen. Data for the sgs1 strain (AID 173);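 note: 0% = growth of vehicle-only control cultures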; conditions: S. cerevisiae sgs1 mutant, active compounds read high
Outline: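 Each compound was added to cultures of the altered yeast strain. Growth was recorded, and inhibition was derived by comparison with vehicle controls.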

[13] = NCI Yeast Anticancer Drug Screen. Data for the mlh1 rad18 strain (AID 175); conditions: S. cerevisiae mlh1 rad18 strain growth inhibition, active compounds read high
Outline: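 Genetically defined yeast (DNA repair-deficient) exposed to compounds; growth inhibition determined relative to vehicle.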

[14] = NCI Yeast Anticancer Drug Screen. Data for the rad18 strain (AID 177); conditions: S. cerevisiae rad18 mutant growth inhibition, active compounds read high
Outline: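 Vehicle-treated cultures served as the baseline for scoring compound-induced growth inhibition in DNA-repair-mutant yeast.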

[15] = at 5.0 µM (retest, dose inferred, filed as 0.5)
[16] = at 50.0 µM (retest, dose inferred, filed as 5.0)

Measured: growth inhibition

O=Nn1c2ccccc2c2ccccc21
active: [3]; at 100.0 µM 79% | [4]; at 100.0 µM 83% | [6]; at 100.0 µM 92% | [9]; [16] 95% | [11]; at 100.0 µM 93%
inactive: [1]; at 1.2 µM -15% | [1]; at 3.7 µM -18% | [1]; at 11.0 µM -22% | [1]; at 33.0 µM 5% | [1]; at 100.0 µM 68% | [2]; at 1.2 µM 2% | [2]; at 3.7 µM 21% | [2]; at 11.0 µM 7% | [2]; at 33.0 µM 9% | [2]; at 100.0 µM 60% | [3]; at 1.2 µM 0% | [3]; at 3.7 µM 18% | [3]; at 11.0 µM 9% | [3]; at 33.0 µM 50% | [4]; at 1.2 µM 12% | [4]; at 3.7 µM -1% | [4]; [15] -13% | [4]; at 11.0 µM -3% | [4]; at 33.0 µM 23% | [4]; [16] 13% | [4]; at 50.0 µM 27.5% and 25.4% | [5]; at 1.2 µM -17% | [5]; at 3.7 µM 2% | [5]; [15] -1% | [5]; at 11.0 µM 1% | [5]; at 33.0 µM 21% | [5]; [16] 9% | [5]; at 50.0 µM 16.7% and 11.6% | [5]; at 100.0 µM 65% | [6]; at 1.2 µM 10% | [6]; at 3.7 µM 6% | [6]; at 11.0 µM 11% | [6]; at 33.0 µM 49% | [7]; [15] 2% | [7]; [16] -10% | [7]; at 50.0 µM 5.25% and 16.6% | [8]; at 1.2 µM 11% | [8]; at 3.7 µM 4% | [8]; at 11.0 µM 11% | [8]; at 33.0 µM 2% | [8]; at 100.0 µM 65% | [9]; at 1.2 µM -7% | [9]; at 3.7 µM -9% | [9]; [15] -28% | [9]; at 11.0 µM -14% | [9]; at 33.0 µM -3% | [9]; at 50.0 µM 1.5% and 66% | [9]; at 100.0 µM 59% | [10]; at 1.2 µM -46% | [10]; at 3.7 µM -34% | [10]; at 11.0 µM -28% | [10]; at 33.0 µM -15% | [10]; at 100.0 µM 62% | [11]; at 1.2 µM 27% | [11]; at 3.7 µM 27% | [11]; at 11.0 µM 19% | [11]; at 33.0 µM 56% | [12]; at 1.2 µM -3% | [12]; at 3.7 µM 5% | [12]; at 11.0 µM 10% | [12]; at 33.0 µM 7% | [12]; at 100.0 µM 66% | [13]; [15] -16% | [13]; [16] 16% | [13]; at 50.0 µM 21.5% and 15.5%

CN(N=O)c1ccc(/C=C/c2ccnc3ccccc23)cc1
active: [1]; at 33.0 µM 85% | [1]; at 100.0 µM 96% | [3]; at 33.0 µM 90% | [3]; at 100.0 µM 98% | [4]; at 33.0 µM 89% | [4]; [16] 87% | [4]; at 50.0 µM 95.8% | [4]; at 100.0 µM 95% | [5]; at 100.0 µM 90% | [6]; at 100.0 µM 71% | [10]; at 100.0 µM 81% | [11]; at 100.0 µM 86% | [12]; at 100.0 µM 90% | [13]; at 50.0 µM 78.6% | [14]; at 100.0 µM 91%
inactive: [1]; at 1.2 µM 2% | [1]; at 3.7 µM 9% | [1]; at 11.0 µM 35% | [2]; at 1.2 µM 0% | [2]; at 3.7 µM 2% | [2]; at 11.0 µM 8% | [2]; at 33.0 µM 20% | [2]; at 100.0 µM 57% | [3]; at 1.2 µM 7% | [3]; at 3.7 µM 26% | [3]; at 11.0 µM 68% | [4]; at 1.2 µM 5% | [4]; at 3.7 µM 14% | [4]; [15] 23% | [4]; at 11.0 µM 42% | [5]; at 1.2 µM 3% | [5]; at 3.7 µM 5% | [5]; [15] 7% | [5]; at 11.0 µM 13% | [5]; at 33.0 µM 34% | [5]; [16] 32% | [5]; at 50.0 µM 42.5% | [6]; at 1.2 µM 3% | [6]; at 3.7 µM 3% | [6]; at 11.0 µM 10% | [6]; at 33.0 µM 24% | [7]; [15] 8% | [7]; [16] 43% | [7]; at 50.0 µM 47.3% | [8]; at 1.2 µM 3% | [8]; at 3.7 µM -4% | [8]; at 11.0 µM 5% | [8]; at 33.0 µM 15% | [8]; at 100.0 µM 56% | [9]; at 1.2 µM -3% | [9]; at 3.7 µM 3% | [9]; [15] 4% | [9]; at 11.0 µM 16% | [9]; at 33.0 µM 32% | [9]; [16] 25% | [9]; at 50.0 µM 37% | [9]; at 100.0 µM 68% | [10]; at 1.2 µM -4% | [10]; at 3.7 µM 1% | [10]; at 11.0 µM 7% | [10]; at 33.0 µM 28% | [11]; at 1.2 µM 3% | [11]; at 3.7 µM 5% | [11]; at 11.0 µM 13% | [11]; at 33.0 µM 31% | [12]; at 1.2 µM -2% | [12]; at 3.7 µM 3% | [12]; at 11.0 µM 10% | [12]; at 33.0 µM 55% | [13]; [15] 3% | [13]; [16] 68% | [14]; at 1.2 µM 0% | [14]; at 3.7 µM 2% | [14]; at 11.0 µM 16% | [14]; at 33.0 µM 55%

C/C(=N\NC(=S)NC1CCCC1)c1ccccn1
inactive: [1]; at 1.2 µM -5% | [2]; at 1.2 µM 3% | [3]; at 1.2 µM -6% | [3]; at 3.7 µM 14% | [4]; at 1.2 µM -5% | [4]; [15] 23% | [5]; at 1.2 µM 2% | [5]; [15] 33% | [6]; at 1.2 µM -9% | [7]; [15] 13% | [8]; at 1.2 µM -6% | [9]; at 1.2 µM -5% | [9]; at 3.7 µM 64% | [9]; [15] 9% | [13]; [15] 13% | [14]; at 1.2 µM -5%
active: [1]; at 3.7 µM 78% | [1]; at 11.0 µM 99% | [1]; at 33.0 µM 99% | [1]; at 100.0 µM 99% | [2]; at 3.7 µM 75% | [2]; at 11.0 µM 99% | [2]; at 33.0 µM 99% | [2]; at 100.0 µM 99% | [3]; at 11.0 µM 90% | [3]; at 33.0 µM 98% | [3]; at 100.0 µM 97% | [4]; at 3.7 µM 77% | [4]; at 11.0 µM 98% | [4]; at 33.0 µM 99% | [4]; [16] 99% | [4]; at 50.0 µM 79.2% | [4]; at 100.0 µM 98% | [5]; at 3.7 µM 77% | [5]; at 11.0 µM 99% | [5]; at 33.0 µM 99% | [5]; [16] 97% | [5]; at 50.0 µM 86% | [5]; at 100.0 µM 99% | [6]; at 3.7 µM 87% | [6]; at 11.0 µM 99% | [6]; at 33.0 µM 99% | [6]; at 100.0 µM 99% | [7]; [16] 99% | [7]; at 50.0 µM 92% | [8]; at 3.7 µM 84% | [8]; at 11.0 µM 99% | [8]; at 33.0 µM 99% | [8]; at 100.0 µM 99% | [9]; at 11.0 µM 99% | [9]; at 33.0 µM 99% | [9]; [16] 98% | [9]; at 50.0 µM 91% | [9]; at 100.0 µM 99% | [13]; [16] 98% | [13]; at 50.0 µM 91.5% | [14]; at 3.7 µM 79% | [14]; at 11.0 µM 98% | [14]; at 33.0 µM 99% | [14]; at 100.0 µM 95%
